Experimental data as given in PubChem BioAssay AID485297 (National Center for Advancing Translational Sciences (NCATS), 2010).
The whole screen tested about 320,000 compounds, of which about 9,100 (2.8%) were called active. Entries that show only a call come without a potency. Not shown: some 3% with an inconclusive outcome. The sample holds actives, similar compounds and a random draw of the others, so the mix is not that of the screen. The call rests on the fitted dose curve; in most records, active means well fitted activation curve with a large enough effect; inconclusive means small, poorly fitted or top-dose-only effect; inactive means no such curve, though single readings can be large or run the other way.

assay: qHTS Assay for Rab9 Promoter Activators; conditions: Huh7 Rab9 promoter-luciferase reporter, luminescence, 24 h; series mostly up to 9.22 µM; further: nearly all actives have a fitted effect of over 60% in size
Method in brief: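 Measured in stably transfected Huh7 cells bearing a Rab9 promoter–luciferase construct: 24 h compound treatment at 37 °C, followed by luminescence detection.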
Potency means the concentration at half of the fitted maximal effect.

Row | SMILES | Potency | activation, negative = inhibition
1 | CCOC(=O)N1CCN(Cc2nc(N)nc(Nc3ccc(C)cc3)n2)CC1 | inactive | –
2 | O=C(COC(=O)c1ncc(Cl)c(Cl)c1Cl)NCc1ccccc1 | inactive | –
3 | N#Cc1nc(-c2cccc3ccccc23)oc1N | inactive | –
4 | O=c1[nH]c2cccnc2n(CCNc2ncc(C(F)(F)F)cc2Cl)c1=O | inactive | –
5 | O=C(Nn1cnc2ccccc2c1=O)c1ccccc1 | inactive | –
6 | CCOC(=O)c1ccc(NC(=O)C2CC(=O)N(c3ccc4c(c3)OCCO4)C2)cc1 (stereo not given) | inactive | –
7 | COc1cccc(CC(=O)Nc2ccc(-c3csc(C)n3)cc2)c1 | inactive | –
8 | Cc1ccc2nc(-c3ccc(NC(=O)c4cccnc4)cc3)oc2c1 | 199 nM (active) | –
9 | COc1ccccc1-c1cc(C(=O)N2CCCCC2)no1 | 3550 nM (active) | –
10 | CC(C)(C)NC(=O)CSC(=Nc1ccccc1F)NC#N | 3980 nM (active) | –
11 | O=C(Nc1ccc2c(c1)OCCO2)c1cnccn1 | 2000 nM (active) | –
12 | Cc1ccc(NC(=O)C(C)Sc2nnc(C3CC3)n2C2CC2)cc1S(=O)(=O)N1CCOCC1 (stereo not given) | inactive | –
13 | CNC(=O)C1CC(=O)N(c2ccc(OCC(=O)Nc3ccccc3C)cc2)C1 (stereo not given) | inactive | –
14 | NS(=O)(=O)c1ccc2nc(NC(=O)C3=COCCO3)sc2c1 | 1120 nM (active) | –
15 | Cc1cc(C(=O)Nc2ccc(C)c(S(=O)(=O)N3CCOCC3)c2)c2ccccc2n1 | inactive | –
16 | Cc1ccc(S(=O)(=O)N2CCOCC2)cc1NC(=O)COC(=O)c1cnccn1 | inactive | –
17 | CC(C)c1ccc(/C=C/C(=O)NNC(=O)c2cccnc2)cc1 | inactive | –
18 | O=C(CSc1nnc(COc2ccc(Cl)cc2)n1Cc1ccco1)N1CCNC1=O | inactive | –
19 | CN(Cc1ccccn1)Cc1nc(-c2ccc(Cl)cc2)no1 | inactive | –
20 | O=C(Nc1nnc(-c2ccc(F)cc2)s1)c1c(F)cccc1Cl | inactive | –
21 | CCOC(=O)C1CCCN(C(=O)c2ccc(C)c(S(=O)(=O)N3CCCCC3)c2)C1 (stereo not given) | inactive | –
22 | O=C(O)CSc1ccc(S(=O)(=O)N2CCCC2)cn1 | inactive | –

Row | SMILES | Potency | activation, negative = inhibition
23 | CCOc1ccc(C(=O)Nc2ccc(S(=O)(=O)Nc3cc(C)on3)cc2)cc1 | inactive | –
24 | COc1ccc(CNC(=O)CNC(=O)c2sc3ccccc3c2Cl)cc1OC | inactive | –
25 | CCSc1nnc(NC(=O)c2ccc(C)cc2)s1 | 2240 nM (active) | –
26 | Cc1ccc(-c2noc(C3CCCN(C(=O)c4cccc(Cl)c4)C3)n2)o1 (stereo not given) | 3550 nM (active) | –
27 | CC1CN(C(=S)SCC(=O)c2ccccc2)CC(C)O1 (stereo not given) | inactive | –
28 | COc1cccc(CC(=O)Nc2nc(-c3ccc(OC)c(OC)c3)cs2)c1 | inactive | –
29 | O=C(/C=C/c1ccccc1)Nc1nnc(SCC(=O)c2ccc3ccccc3c2)s1 | inactive | –
30 | CCc1ccc(NC(=O)N2CCN(c3ccccc3)CC2)cc1 | inactive | –
31 | CCOC(=O)N1CCN(S(=O)(=O)c2ccc3c(c2)C(C)C(=O)N3)CC1 (stereo not given) | inactive | –
32 | CC(=O)Nc1ccc(-c2nc3ccccc3o2)cc1 | 1000 nM (active) | –
33 | Cc1ccc(NC(=O)CCCNC(=O)c2ccc(Cl)cc2)cc1S(=O)(=O)N1CCCCC1 | inactive | –
34 | CCCN(CCC)c1ccc(C(O)c2nnc(-c3ccccc3)o2)cc1 (stereo not given) | inactive | –
35 | COc1ccc(NC(=O)CN(C)C(=O)c2cc(C3CC3)nn2-c2ccccc2)cc1 | inactive | –
36 | Cc1cccc(-c2oc3ccc(-c4ccc5c(c4)OCO5)cc3c2C#Cc2cncn2C)c1 | inactive | –
37 | COc1ccc2c3c(c(=O)oc2c1)C1O[C@](CCCCN2C(=O)c4ccccc4C2=O)(Cc2c1ccc1ccccc21)O3 | – | -1.17% [at 1.84 µM] (inactive)
38 | CN1CCN(c2ccc(NC(=O)c3ccc4c(c3)[nH]c(=O)n4Cc3ccc(F)cc3)cc2)CC1 | inactive | –
39 | O=C(CSc1nc2[nH]c(=O)[nH]c(=O)c2s1)Nc1cccc(F)c1 | inactive | –
40 | Cc1ccc(S(=O)(=O)CC(=O)Nc2nnc(C)s2)cc1 | inactive | –
41 | COc1ccc2sc(-c3ccc(N(C)C)cc3)c(C#CCO)c2c1 | inactive | –
42 | CN(C)c1ccnc(Nc2ccc(F)cc2)c1C#N | inactive | –
43 | CCN(C(=O)CSc1ncnc2c1cnn2-c1ccccc1)C1CCS(=O)(=O)C1 (stereo not given) | inactive | –
44 | COc1ccc(C(=O)/C=C/Nc2ccccn2)cc1 | 100 nM (active) | –

Row | SMILES | Potency | activation, negative = inhibition
45 | Cc1ccc(NC(=O)Nc2ccccc2)c(Br)c1 | 1780 nM (active) | –
46 | O=C(NCc1ccco1)c1cccn2c(=O)c3c4c(sc3nc12)CCCC4 | inactive | –
47 | Cc1ccc(-c2nc3ccccc3[nH]2)cc1N | 1410 nM (active) | –
48 | O=C(/C=C/c1ccco1)NC(=S)Nc1ccccc1Br | inactive | –
49 | COc1nc(-c2ccc(Cl)cc2)ccc1-c1noc(-c2cccs2)n1 | inactive | –
50 | Cc1ccc(C(=O)Nc2c(C#N)c(C)c(C)n2Cc2ccccc2)cc1 | inactive | –
51 | C=CCSc1nnc(NC(=O)c2ccc(NC(C)=O)cc2)s1 | inactive | –
52 | CCc1ccc(NC2Nc3cc(C)nn3S2)cc1 (stereo not given) | 3550 nM (active) | –
53 | O=C(N/N=C/c1c(Cl)[nH]c2ccccc12)c1sc2ccccc2c1Cl | inactive | –
54 | CC1CCCN(c2ccc(C(=O)NCCc3ccccc3)cn2)C1 (stereo not given) | 2510 nM (active) | –
55 | COc1ccc(OC)c(/C=C/C(=O)OCC(=O)Nc2ccc3c(c2)OCCO3)c1 | inactive | –
56 | O=C(CCNC(=O)c1ccccc1)Nc1nc2ccccc2s1 | inactive | –
57 | COc1ccccc1C(=O)NCCC(=O)N(C)Cc1cccnc1 | inactive | –
58 | CC(=O)Nc1ccc(NC(=O)C(NS(=O)(=O)c2ccc3c(c2)OCCO3)C(C)C)cc1 (stereo not given) | inactive | –
59 | O=C(c1c(F)cccc1F)N1CCN(S(=O)(=O)c2ccc3c(c2)OCCO3)CC1 | inactive | –
60 | O=C(NCC1CCCO1)c1ccc(S(=O)(=O)Nc2ccc(F)cc2)cc1 (stereo not given) | inactive | –
61 | Cc1c(Br)c([N+](=O)[O-])nn1CC(=O)N1CCN(Cc2ccccc2)CC1 | inactive | –
62 | CC(C)c1ccc(N2CCN(C(=O)c3ccccc3NC(=O)/C=C(\C(=O)O)c3ccccc3)CC2)cc1 | inactive | –
63 | CC(=O)NC12CC3CC(C1)CC(C(=O)N1CCN(S(=O)(=O)c4cccs4)CC1)(C3)C2 | inactive | –
64 | COc1cc2c(cc1OC)CC1(CCCCC1)N=C2 | inactive | –
65 | CC(=O)Nc1cccc(C(=O)OCC(=O)c2ccc3c(c2)OCO3)c1 | 89.1 nM (active) | –
66 | O=C(CSc1nnc(Nc2ccccc2)s1)Nc1cccnc1Cl | inactive | –

Row | SMILES | Potency | activation, negative = inhibition
67 | CC(=O)Cn1ncc(N2CCOCC2)c(Br)c1=O | inactive | –
68 | O=C(CCc1ccccc1Cl)Nc1ccc(S(=O)(=O)Nc2nccs2)cc1 | inactive | –
69 | CC(C)(CSc1nncn1/N=C/c1ccco1)NS(=O)(=O)c1ccc(Cl)cc1 | inactive | –
70 | N#Cc1cccc(NC(=O)C2CCCN(C(=O)c3ccc(Cl)cc3)C2)c1 (stereo not given) | inactive | –
71 | S=c1[nH]nc(-c2cccnc2)n1/N=C/C(Cl)=C\c1ccccc1 | 3160 nM (active) | –
72 | CC(C)(C)c1ccc(/C=C/C(=O)Nc2ncccn2)cc1 | 3980 nM (active) | –
73 | Cc1ccccc1Nc1nc(N)nc(COC(=O)CCC(=O)c2ccc(F)cc2)n1 | inactive | –
74 | Nc1nonc1C(=O)NCCc1ccccc1 | inactive | –
75 | COc1ccccc1C1CCN(C(=S)Nc2ccc(Br)cc2)CC1 | inactive | –
76 | Clc1ccc(-c2cc(-c3ccccn3)on2)c(Cl)c1 | 100 nM (active) | –
77 | NNC(=O)c1cccc(COCC(F)(F)C(F)F)c1 | inactive | –
78 | COCCN(C(=O)CSCc1ccc(C)cc1)c1c(N)n(CC(C)C)c(=O)[nH]c1=O | inactive | –
79 | C/C(N)=C(/C#N)C(=O)COC(=O)CNS(=O)(=O)c1ccc(C)cc1 | inactive | –
80 | Cc1ccc2cc(/C=N/Nc3ccc(C(=O)O)cc3)c(Cl)nc2c1 | 1260 nM (active) | –
81 | CN(CC(=O)Nc1ccc(Cl)cc1)CC(=O)Nc1cccc2ccccc12 | inactive | –
82 | COc1ccc(CN(Cc2ccco2)S(=O)(=O)c2ccc(S(=O)(=O)N3CCCC3)cc2)cc1 | inactive | –
83 | Cc1occc1C(=O)Nc1nnc(C2CCCCC2)s1 | 2820 nM (active) | –
84 | COc1ccc(C(=O)Nc2cccc(S(C)(=O)=O)c2)cc1 | inactive | –
85 | CC1Cc2ccccc2N1S(=O)(=O)c1cccc(C(=O)NCC(c2ccco2)N2CCCC2)c1 (stereo not given) | inactive | –
86 | O=C(CCN1C(=O)c2ccncc2C1=O)Nc1ccc2c(c1)OCCO2 | inactive | –
87 | COC(=O)CNS(=O)(=O)c1ccc(Cc2ccc(S(=O)(=O)NCC(=O)OC)cc2)cc1 | 1260 nM (active) | –
88 | CCC1=NN2C(=N)/C(=C/c3cc(C)n(-c4ccccc4)c3C)C(=O)N=C2S1 | inactive | –

Row | SMILES | Potency | activation, negative = inhibition
89 | CCOC(=O)c1ccc(NC(=O)CNC(=O)c2ccco2)cc1 | inactive | –
90 | Fc1cccc(Cl)c1COc1ccc(-c2nnco2)cc1 | inactive | –
91 | CCOC(=O)/C(C#N)=C/c1ccc(N2CCN(Cc3ccccc3)CC2)cc1 | inactive | –
92 | C[C@H](NC(=O)c1[nH]cnc1C(=O)Nc1nccs1)c1ccccc1 | inactive | –
93 | COc1ccc(-c2nc(-c3ccccc3)no2)c(OC)c1 | 3980 nM (active) | –
94 | CN(CC(=O)NC1CCN(Cc2ccccc2)CC1)S(=O)(=O)c1ccc(Cl)s1 | inactive | –
95 | CCO/N=C(/C)c1c(O)cc(-c2ccccc2)n(-c2ccccc2)c1=O | inactive | –
96 | COc1cc(C(=O)Nc2ncccc2C)ccc1OCC(=O)N1CCOCC1 | inactive | –
97 | NC(=O)CSc1nnc(NC(=O)c2ccc(Br)o2)s1 | inactive | –
98 | O=C(Nc1cccnc1)c1cccc(S(=O)(=O)N2CCCC2)c1 | inactive | –
99 | COc1ccc(S(=O)(=O)N(C)C)cc1NC(=O)CSc1ncccn1 | inactive | –
100 | CCOc1cccc(NC(=O)CC#N)c1 | inactive | –
101 | CN(Cc1cccnc1)C(=O)c1cc(COc2ccc3ncccc3c2)on1 | inactive | –
102 | CCCCc1nc2cc(C(=O)NCCc3cnn(C)c3)ccc2o1 | inactive | –
103 | O=c1c(Cl)c(NC2CC2)cnn1-c1ccccc1 | inactive | –
104 | O=C(c1cc(-c2ccccc2O)on1)N1CCCC1 | 3980 nM (active) | –
105 | Cc1nn(Cc2ccccc2)c(C)c1CNC(=O)c1ccc(F)c(S(=O)(=O)N2CCOCC2)c1 | inactive | –
106 | Cc1ccc(Nc2ncnc3c2cnn3C)c(C)c1 | inactive | –
107 | CCn1c(=O)c(=O)n(CC)c2cc(N3CCCCC3)c(NC(=O)c3ccc(Cl)cc3)cc21 | inactive | –
108 | CC(=O)c1sc(N)nc1C | inactive | –
109 | Cc1ccc(SCCC(=O)NC(C(C)C)C(C)C)cc1 | inactive | –
110 | CC(NS(=O)(=O)c1ccc(Cl)cc1)C(=O)Nc1ccc2c(c1)OCCO2 (stereo not given) | inactive | –
